Experimental data as given in ChEMBL document CHEMBL3988442, “University of Dundee, Small-Polar-MMV Screening Library” (2021).
Among all 48,000 compounds or so, about 13,000 (27%) showed an effect of 50% or more. The list shows a part of the results.

Tested on: Wolbachia pipientis
Assay: Anti-Wolbachia Cell-Based Screen
Format: functional
Parameters: scale not given: in the data most compounds retested in dose-response had high values
Conditions: 5 µM

Structure (SMILES) | Percent Effect
O=C(NCC1Cn2nnc(-c3ccncc3)c2CO1)c1ccsc1.O=C(O)C(F)(F)F (stereo not drawn) | -1.201%
CC(=O)NC[C@@]1(COc2cnccn2)C[C@@H](O)[C@@H](O)C1.Cl | -2.09%
COc1cccc(COCC(=O)N2CCCC2Cn2cccn2)c1 (stereo not drawn) | 116%
Cc1ccccc1C1CN(c2cnn(C)c(=O)c2Cl)CCO1 (stereo not drawn) | 91.27%
Cc1cc(NCCc2nc(C)cs2)nc(-c2cccnc2)n1 | 101.8%
O=C(O)CC[C@@H]1CN(c2ncnc3[nH]ccc23)CC[C@@H]1N1CCOCC1 | -3.371%
Cc1nc(Nc2cnccn2)cc(C2CCCN2)n1.Cl (stereo not drawn) | 92.06%
c1csc(-c2nc(CN3CCN(c4cnccn4)CC3)co2)c1 | -1.577%
CCCSCC(=O)NCc1cccc(CN(C)CC)c1 | 105%
O=C1CC(NS(=O)(=O)N2CCOCC2)CN1Cc1ccccc1 (stereo not drawn) | 1.886%
O=C1NCC2(CCCN(CCc3ccccc3)C2)Oc2ccccc21 (stereo not drawn) | -15.46%
CCCc1n[nH]c(C2CN(CCNS(=O)(=O)CC)CCO2)n1 (stereo not drawn) | 14.03%
CN(C(=O)CCc1cccs1)C1CCCN(C2Cc3ccccc3C2)C1 (stereo not drawn) | -51.14%
CN1CC(c2ccccc2)CC12CCN(C(=O)c1ccc(F)cc1)CC2 (stereo not drawn) | -4.742%
COCCCC(=O)N(CCC(=O)O)Cc1ccc(F)c(F)c1 | 97.51%
O=C(c1ccc[nH]1)N1C[C@H]2CC[C@@H]1CN(C1Cc3ccccc3C1)C2 | -8.418%
CC(C)CCN(C)C(=O)c1nc(S(C)(=O)=O)n2ccccc12 | 1.111%
COc1ccc(-c2noc(C3=NN(C)C(=O)CC3)n2)cc1OC | -3.216%
Cc1[nH]c2ccc(CNC(=O)c3ccc(CN4CCCC4)o3)cc2c1C | 16.58%
Cc1cc(Cl)cc(C)c1CNC1CCN(CC(=O)N(C)C)CC1 | -21.25%
CCn1nccc1CNc1[nH]cnc2nncc1-2 | 87.91%
Cc1nc(CN(C)C2CCCN(c3ccccc3)C2)no1 (stereo not drawn) | 85.51%
Cc1c(C(=O)N(C)C)cccc1N(C)S(C)(=O)=O | 107%
CCN(C)C[C@@H]1CN(Cc2cccc(O)c2)C[C@@H]1CO | -2.333%
Cc1ccc(CNC(=O)CN2CCN(CC(O)c3ccco3)CC2)cc1.Cl.Cl (stereo not drawn) | 0.6703%
COCCN1CCO[C@@H]2CN(Cc3sccc3C)C[C@@H]2C1.O=C(O)C(F)(F)F.O=C(O)C(F)(F)F | -3.44%
COC(=O)C(C)(C)NC(=O)c1scnc1Cl | 4.833%

Structure (SMILES) | Percent Effect
CN(C)c1ncccc1C(=O)N1CCCC1Cn1cccn1 (stereo not drawn) | 111.6%
CCC(CC)c1cc(C(=O)N2CCN(CC(N)=O)CC2)on1 | 14.59%
CC(C)OCC(=O)Nc1ccc(Oc2ccc3c(c2)OCO3)nc1 | 77.43%
COc1cccc(CC2CCCN2CC(N)=O)c1 (stereo not drawn) | 14.09%
Cc1nc2oc(C(=O)N3CCOCC3)c(N)c2c2c1CCCC2 | 117.9%
Cc1nc(N2CCCCC2)ncc1C(=O)N1CC(C)(C)[C@@](C)(O)C1 | 13.78%
Cc1noc([C@@]23CCO[C@@H]2CCN(C(=O)c2cc(C)[nH]c2C)C3)n1 | 12.25%
CNS(=O)(=O)CC(=O)N(Cc1ccsc1)c1ccccc1 | 7.339%
COC(=O)C(C)(C)NC(=O)C1CC(=O)N(C2CC2)C1 (stereo not drawn) | 103.7%
CCc1cnc2c(c1Nc1cccc(OC)c1)c(=O)n(C)c(=O)n2C | 98.75%
Cc1ccc(NC2(C(=O)NCc3c(C)n[nH]c3C)CCCC2)cc1 | 1.889%
O=C(O)C(F)(F)F.O=C(c1ccc2[nH]ccc2c1)N1Cc2nc(CN3CCCCC3)oc2C1 | -9.773%
CCC(C)C(=O)NCc1cccc(N2CCCCC2=O)c1 (stereo not drawn) | -5.78%
CCn1nc(C(C)C)cc1C(=O)NCCCOC | -18.28%
Cc1ccc(CN2CCn3cc(CN(C)Cc4ccco4)nc3C2)o1.O=C(O)C(F)(F)F.O=C(O)C(F)(F)F | 18.64%
CCC[C@@H]1CN(Cc2cc3c(cc2OC)OCO3)C[C@H]1C(=O)O | 5.15%
CC(=O)Nc1ccc(CN(C)Cc2snnc2C)cc1 | 104.3%
CN1CCN(S(=O)(=O)c2ncn(C)c2Cl)CC1 | 8.331%
Cc1ccc(N2CCC3(CCC(=O)N3Cc3ccncc3)CC2)nn1.O=C(O)C(F)(F)F | 117.9%
O=C(C[C@H]1[C@H]2CN(C(=O)c3cccnc3)C[C@@H]12)Nc1cccnc1 | -0.113%
NC(=O)c1ccc(C(=O)N(Cc2ccc(O)cc2)CC2CC2)cc1 | -2.707%
COCCN1CCC2(C1)c1ccccc1S(=O)(=O)N2Cc1ccccc1.O=C(O)C(F)(F)F (stereo not drawn) | 6.934%
COCCNC(=O)C1CN(Cc2nccs2)Cc2ccnn2C1.O=C(O)C(F)(F)F.O=C(O)C(F)(F)F (stereo not drawn) | -2.959%
CN(C(=O)c1ccncc1)c1ccccc1S(C)(=O)=O | 8.968%
CC(C)(C)c1nnc2n1C(C(=O)N1CCCC1)CC2 (stereo not drawn) | 107.6%
Cc1ccc(CN2CCOC3(CCCN(C(=O)c4ccco4)C3)C2)o1 (stereo not drawn) | -7.626%
